# The list is a sample of the results.
# aSyn UTR act: Activators working through SNCA 5'UTR binding (MLPCN); alpha-synuclein 5'UTR reporter, activators screen; activity score, % (tested at 7.5 µM), hits read low; 300,000 tested, 7.1% active; AID 1814; in the data active means activity score below about -60%
# * = called active by the depositor.
SMILES,aSyn UTR act
O=C(Nc1ccc2cn[nH]c2c1)c1ccc(Cl)c(S(=O)(=O)N2CCOCC2)c1,-199.7*
Cc1ccc2c(CC(=O)Nc3nc(C)cs3)coc2c1,-70.3*
CCSc1nnc(NC(=O)NC2CCCCC2)s1,-64.1*
Cc1nc2cc(NC(=O)Nc3ccc(Br)cc3)ccc2o1,-192.3*
COc1ccc(OCC(=O)Nc2cccc(-c3nc4ccccc4o3)c2)cc1,-150.7*
CCOC(=O)c1c(-c2ccccc2)nc2ccc(C)cn12,-165.9*
CCCc1nc2oc3c(NCCCN(C)C)ncnc3c2c2c1CCCC2,107.7
c1ccc(CSc2ccc(-c3ccccn3)nn2)nc1,-62.1*
Cc1ccc(CC(=O)c2ccc(Cl)cc2)cc1,-83.3*
O=C(O)c1ccc(N/N=C/c2cn(Cc3ccccc3F)c3ccccc23)cc1,-65.2*
O=C(Nc1ccc2c(c1)OCO2)N1CCN(c2ccc(F)cc2)CC1,-122.2*
Cn1c(-c2ccc(Cl)cc2)cnc1N,-126.4*
Cc1cc(/C(N)=N/OC(=O)Nc2ccc(Cl)cc2)no1,-91.7*
Cn1c(SCc2ccccc2Cl)nc2ccccc21,-190.0*
CCOc1ccc(NC(=S)NCCCn2ccnc2)cc1,-76.7*
CN(c1ccccc1)c1nc2ccsc2c(=O)s1,-123.6*
O=C(Nc1ccccc1O)c1ccccc1O,-133.4*
O=C1c2ccccc2NC(c2ccccc2Cl)N1N=C1CCCCCC1 (configuration not stated),-178.7*
Cc1nc(N2CCN(S(=O)(=O)c3ccccc3)CC2)c2cc(-c3ccccc3)sc2n1,-113.4*
CC(=O)Nc1ccc(Nc2nc(C)c([N+](=O)[O-])c(Nc3ccccc3)n2)cc1,58.1
COc1ccc2c(CC(=O)Nc3ncc(C)s3)coc2c1,-133.2*
Cc1cccc(NC(=O)COc2ccc(Br)cc2)n1,-70.6*
CCOC(=O)c1sc(Nc2nc3c(F)cccc3s2)cc1C,-279.6*
CCOC(=O)c1c(C)[nH]c(N=Nc2cccc(C)c2)c1C,-211.2*
O=S(=O)(Nc1cccc(-c2ccc(N3CCCCCC3)nn2)c1)c1ccc(C(F)(F)F)cc1,-87.7*
SMILES,aSyn UTR act
O=C(CSc1nc2ccccc2n1S(=O)(=O)c1ccccc1)N1CCCCC1,-99.5*
COc1ccccc1C(=O)/C=C/c1ccc(N2CCCCC2)c([N+](=O)[O-])c1,-215.9*
Cc1cccc(NC(=O)NCc2ccc3c(c2)OCO3)c1,-67.0*
COc1ccc(/C=C/C(=O)c2ccc(NC3=NCCCS3)cc2)cc1OC,-99.3*
COc1ccc(NCc2nnc(SCC(=O)c3ccc(OC)cc3)n2C)cc1,-127.4*
CC(C)c1ccc(NC(=O)c2ccc(NS(C)(=O)=O)cc2)cc1,-75.8*
Oc1oc(-c2ccccc2)nc1C=NCc1ccccc1,-133.0*
O=C(/C=C/c1ccc(OCCCF)cc1)Nc1ccnc(-c2cccnc2)n1,-121.3*
COC(=O)c1c(NC(=O)/C=C/C(=O)O)sc(C)c1-c1ccc(C(C)C)cc1,-68.1*
CCCSc1nnc(NC(=O)Nc2ccccc2OC)s1,-143.6*
O=C(Nc1ccc(Cl)cc1)NC1CCCCC1,-174.8*
O=C(Nc1cccc(O)c1)c1cc(-c2ccc3c(c2)OCO3)on1,69.3
COc1ccc(/C(C)=N/Nc2nc3ccccc3nc2C)cc1,-66.6*
CC(C)CC(=O)Nc1ccc(C(=O)Nc2cccc(O)c2)cc1,-150.8*
CCOC(=O)c1ccc(COC(=O)c2ccc(-c3nnc(-c4ccccc4)o3)cc2)o1,-90.6*
O=C(CCCc1cccs1)Nc1nc2c(s1)CCCC2,-171.0*
COc1cccc(C(=O)Nc2ccc(NC(C)=O)cn2)c1,-129.2*
CSc1nc2sc(-c3ccccc3)cc2c(=O)n1N,-74.2*
Cn1nc(-c2ccccn2)nc2c(=O)n(C)c(=O)nc1-2,93.6
Cc1ccc(C(=O)CSc2nnc3ccccn23)c(C)c1,-73.5*
CCO[C@@H]1OC(C(=O)NCc2nc3ccccc3[nH]2)=C[C@H](C2CC2)[C@H]1CCCO,-119.3*
CCOC(=O)c1nn(-c2ccc3c(c2)OCO3)cc1O,-144.4*
COc1ccc(S(=O)(=O)N2c3ccc(F)cc3CCC2C)cc1 (configuration not stated),112.2
CS(=O)(=O)Nc1cccc(-c2cnc3ccccc3n2)c1,-153.0*
O=C(N/N=C/c1nn(-c2ccccc2)cc1-c1ccc(Cl)cc1)c1ccncc1,-63.7*
SMILES,aSyn UTR act
CCOCCOC(=O)C1=C(C)Nc2ccc(C)cc2S1,-91.6*
Cc1c(C(=O)NCc2ccccn2)oc2ccccc12,-137.9*
COCCn1c(=O)c2c(nc3n2CC(C)CN3CCc2ccccc2)n(C)c1=O (configuration not stated),67.2
O=C(Nc1nc(-c2ccccc2)cs1)c1ccccc1F,-134.6*
N#C/C(=C\c1ccccn1)c1nc2ccccc2s1,-74.0*
CCCCOc1ccc(N=Nc2ccc(N)nc2N)cn1,-300.0*
CCC(=O)Nc1cccc(-c2csc(-c3ccccc3)n2)c1,-121.3*
COc1ccc(-c2noc(C3CCCN(C(=O)Nc4ccccc4)C3)n2)cc1 (configuration not stated),-101.8*
CCN(CC)c1ccc(C2=NNC(=O)CC2C)cc1[N+](=O)[O-] (configuration not stated),98.5
Cc1cccc(-c2nnc(SCc3ccccc3)o2)c1,-102.4*
COc1ccccc1C(=O)Nc1ccccc1SC(=O)c1ccccc1OC,-112.3*
CCCC(=O)NC(c1ccccc1Cl)c1ccc2cccnc2c1O (configuration not stated),68.3
